Entries with a potency or affinity are not part of this list. The source made the active and inactive calls.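 Rule for the calls: active = fitted half-maximal dose no more than twice the top valid tested dose, for compounds that lower signal; inconclusive = fit invalid, or curve flat with activity between -70 and -30; inactive = potency past limit, curve flat within ±30, or signal increasing.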
The compounds below were run against NAD-dependent protein deacylase sirtuin-5, mitochondrial (Homo sapiens) (UniProt Q9NXA8) (assay: SIRT5 deacylase inhibitors, dose response, biochemical, fluorescence imaging, cherry-pick, set 6 (AID 720597;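 note: lower AMC signal can also come from blocking the trypsin step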)). Details: Purified SirT5, succinyl-peptide-AMC/trypsin fluorescence; series mostly up to 15 µM.
Chain of NAD-dependent protein deacylase sirtuin-5, mitochondrial (Homo sapiens) (Q9NXA8 whole entry, looked up): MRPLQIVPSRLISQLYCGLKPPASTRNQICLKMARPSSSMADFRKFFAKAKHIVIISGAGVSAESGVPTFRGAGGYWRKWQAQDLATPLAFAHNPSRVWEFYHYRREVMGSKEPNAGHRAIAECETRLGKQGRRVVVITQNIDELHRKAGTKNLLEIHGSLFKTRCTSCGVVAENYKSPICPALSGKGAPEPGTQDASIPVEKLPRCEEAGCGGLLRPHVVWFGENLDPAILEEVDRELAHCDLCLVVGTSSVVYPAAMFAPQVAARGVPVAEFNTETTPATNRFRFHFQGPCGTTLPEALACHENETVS
In the case of `C[C@@H]1CN([C@H](C)CO)C(=O)Cc2cc(NS(=O)(=O)c3ccc(F)cc3)ccc2O[C@@H]1CN(C)Cc1ccc(C(F)(F)F)cc1`, the outcome was “inactive”.
With `Cc1noc(C)c1NC(=O)Nc1cccc2c1O[C@@H](CN(C)Cc1ccc(Oc3ccccc3)cc1)[C@@H](C)CN([C@H](C)CO)C2=O` the outcome was “inactive”.
For `Cc1ccc(S(=O)(=O)N(C)C[C@H]2OCCCC[C@@H](C)Oc3ccc(NS(=O)(=O)c4ccc(Cl)cc4)cc3C(=O)N([C@@H](C)CO)C[C@H]2C)cc1`, the outcome was “inactive”.
For `O=C(C[C@H]1C[C@@H]2c3cc(NC(=O)C4CCC4)ccc3O[C@@H]2[C@@H](CO)O1)NCc1ccc(-c2ccccc2)cc1`, the outcome was “inactive”.
`Cc1ccc(S(=O)(=O)Nc2ccc3c(c2)C(=O)N([C@@H](C)CO)C[C@H](C)[C@H](CN(C)Cc2ccc(C(F)(F)F)cc2)OCCCC[C@@H](C)O3)cc1` was tested, and the outcome was “inactive”.
In the case of `O=C(Nc1ccccc1F)N1C[C@@H]2N[C@H](C1)C2c1ccc(/C=C/c2ccccc2)cc1` (stereo not given in full), the outcome was “inactive”.
With `C[C@H](O)C#Cc1ccc2c(c1)O[C@@H](CN(C)Cc1ccc(-c3ccccc3)cc1)[C@H](C)CN([C@H](C)CO)S2(=O)=O` the outcome was “inactive”.
For `CCCC(=O)Nc1ccc2c(c1)OC[C@@H](C)N(Cc1ccccc1)C[C@@H](C)[C@@H](OC)CN(C)C2=O`, the outcome was “inactive”.
`C[C@@H]1CN([C@H](C)CO)S(=O)(=O)c2ccc(C#Cc3ccc(F)cc3)cc2O[C@H]1CN(C)S(=O)(=O)c1ccc(F)cc1` was tested, and the outcome was “inactive”.
In the case of `COc1ccc(C#Cc2ccc([C@H]3[C@H]4CN(C(=O)c5cccnc5)CC(=O)N4[C@H]3CO)cc2)cc1`, the outcome was “inactive”.

Source: PubChem BioAssay AID720597 (Broad Institute, 2013)
